According to PubChem BioAssay (Tox21):
Results filed as inconclusive are left out. A number with no mark means an inactive call. The source made the active and inactive calls. Calls come from the whole dose curve; as a rule, active = well fitted cell-killing curve with a large enough effect in the repeat runs; inconclusive = weak or mixed curves, or effect the other way; inactive = flat fitted curve, though single readings scatter.

Assay: qHTS assay to identify small molecule agonists of the androgen receptor (AR) signaling pathway in the presence of an antagonist - cell viability counter screen (AID 1259379); note: nearly all actives have a fitted effect of over 25% in size
Settings: MDA-kb2 viability, CellTiter-Fluor, 16 h; series mostly up to 92.4 µM; activity change, negative = cytotoxicity: at the top concentration
From the text: National Center for Advancing Translational Sciences [NCATS]
NIH Chemical Genomics Center [NCGC]
U.S. Environmental Protection Agency [EPA]
National Institutes of Environmental Health Sciences [NIEHS]
National Toxicology Program [NTP]
U.S. Food and Drug Administration [FDA]
Androgen receptor (AR) is an important member of nuclear receptor family. Its signaling plays a critical role in AR-dependent prostate cancer and other androgen related diseases. Considerable attention has been given in the past decades to develop methods to study and screen for the environmental chemicals that have the potential to interfere with metabolic homeostasis, reproduction, developmental and behavioral functions. Therefore AR binding assay for screening against androgen agonists and antagonists can be used to identify potential endocrine disruptors.
MDA-kb2 cells (from ATCC, deposited by Wilson et al.) are human breast carcinoma cells that were stably transfected with a luciferase reporter gene under control of the MMTV promoter that contains response elements for both androgen receptor (AR) and glucocorticoid receptor (GR). This particular screening for measuring luciferase reporter gene activity using MDA-kb2 cells against Tox21 10K library compounds is a confirmation study on agonist mode screening in the presence of AR-antagonist compound (Nilutamide) at 3.0uM final concentration. The cytotoxicity of the compounds was tested in parallel by measuring the cell viability using CellTiter-Fluor assay system (Promega, Madison, WI) in the same wells.
Tox21 Assay Protocol Summary:
MDA-kb2 cells (cells cultured without CO2) were dispensed at 3,000 cells/well in 4uL of culture medium into white wall/solid-bottom 1536-well plates (Corning Life Sciences, Corning, NY) using a Multidrop Combi (Thermo Fisher Scientific Inc., Waltham, MA) dispenser. The assay plates were incubated at 37C and 0% CO2 for 5hr. One uL of 3.0uM (final concentration) Nilutamide or assay buffer was added using two separate tips of Flying Reagent Dispenser (FRD, Aurora Discovery, San Diego, CA). Then 23nL of compounds dissolved in DMSO at 15 concentrations and positive controls were transferred to the assay plates using a Pintool station (Wako, San Diego, CA). The assay plates were incubated at 37C and 0% CO2 for 16 hr. After 15hr incubation at 37C, 1uL/well CellTiter-Fluor reagent (Promega Corporation) was added to each well of the assay plates using FRD. After 1hr incubation at 37C and 0% CO2, the fluorescence signal was measured using a ViewLux plate reader (PerkinElmer, Shelton, CT).
% is set by controls: 0 for no effect and ±100 for the full control effect; potency is the fitted concentration of half-maximal effect.

Compound	activity change, negative = cytotoxicity	Potency
OCCCS	2.01%	–
CNC(=S)NN	-0.45%	–
COc1ccc(-n2nc(CCC(=O)N(C)O)cc2-c2ccc(Cl)cc2)cc1	-2.11% [at 42.5 µM]	–
CCC(C)c1ccccc1 (stereo not given)	-0.0225%	–
O=C1NC2CCCCN2C12CCN(CCCN1c3ccccc3CCc3ccc(Cl)cc31)CC2 (stereo not given)	–	26.6 µM (active)
c1ccc(Nc2cccc3ccccc23)cc1	–	inactive
COC(=O)[C@]1(C)CCC[C@@]2(C)[C@H]1CC=C1C=C(C(C)C)CC[C@@H]12	-6.42%	–
O=C(Oc1ccccc1)c1cccc(C(=O)Oc2ccccc2)c1	0.833%	–
Clc1ccc(C(Cn2ccnc2)OCc2c(Cl)cccc2Cl)c(Cl)c1 (stereo not given)	-12% [at 42.5 µM]	–
CCC1CCCCC1	0.0674%	–
Cc1cc(=O)[nH]c(=O)[nH]1	-3.29%	–
C=C/C=C/C=C/CCCCC	1.29% [at 19 µM]	–
CCOC(=O)CC(C)O (stereo not given)	1.32%	–
c1ccc2c(c1)CCC2	1.02%	–
O=S(=O)(O)CCCN1CCOCC1	1.59%	–
NC(=O)c1ccccc1N	0.0831%	–
CC1(C)C(=O)N(CO)C(=O)N1CO	-0.285%	–
C/C=C/C=N/NC(=O)c1ccncc1	2.37% [at 42.5 µM]	–
CCCCCCCC/C=C\CCCCCCCC(=O)OCCOC(=O)CCCCCCC/C=C\CCCCCCCC	-11.4%	–
OCCN1CN(CCO)CN(CCO)C1	-6.45%	–

Compound	activity change, negative = cytotoxicity	Potency
O=C1Nc2ccc(Cl)cc2[C@@](C#CC2CC2)(C(F)(F)F)O1	-3.63% [at 42.5 µM]	–
CN(Cc1cc(Br)cc(Br)c1N)C1CCCCC1	-6.07% [at 42.5 µM]	–
OCCC(O)CO (stereo not given)	-0.974%	–
C=CC(C)(CCC=C(C)C)OC(=O)/C=C/c1ccccc1 (stereo not given)	6.3%	–
C=C(C)C(=O)OCCC[Si](Cl)(Cl)Cl	-0.603%	–
CCc1cccc(C)c1	-3.74%	–
CC(C)(c1cc(Br)c(O)c(Br)c1)c1cc(Br)c(O)c(Br)c1	–	inactive
Oc1ccc(-c2ccccc2)c(Cl)c1	1.63%	–
O=C1OC(=O)c2cccc3cccc1c23	0.709%	–
CCCCCCCCCCCCCCCC	0.14%	–
C1CC(COCC2CO2)CCC1COCC1CO1 (stereo not given)	-0.614%	–
Cc1cc(C)c(C=O)c(C)c1	0.359%	–
CC(C)(C)c1cc(/C=C2\SC(=N)NC2=O)cc(C(C)(C)C)c1O	-4.39%	–
CCCOc1sc(C(=O)N2CCC(c3cc(CN)ccc3F)CC2)c(C)c1Br	–	56 µM (active)
CCN(CC)CCSC(=O)C(c1ccccc1)c1ccccc1	-7.65% [at 42.5 µM]	–
O=C(O)c1cccc(Cl)n1	-0.0921%	–
CCCCOc1ccc(C(=O)CCN2CCCCC2)cc1	–	29.8 µM (active)
CC(C)=CC1CC(C)CCO1 (stereo not given)	2.71%	–
Cc1ccc(N)cc1O	0.0645%	–
O=C1c2c(O)ccc(O)c2C(=O)c2c(NCCNCCO)ccc(NCCNCCO)c21	–	11.9 µM (active)
